G9a inh – inhibitors of human histone lysine methyltransferase G9a. Potency, µM (titrated, usually from 102 µM), for the others: at the top dose activity, negative = inhibition, usual class: inhibitors. Q96KQ7. AID 504332. 8.8% of 350,000 active. G9a H3K9 monomethylation, AlphaScreen, 2 h; further: on the % scale 0 is the no-effect control and ±100 the full control effect; nearly all actives have a fitted effect of over 75% in size
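G9a (20 nM) was preincubated 15 min with compound, then reacted 2 h at room temperature with 500 nM biotin-H3K9 peptide and 20 µM SAM. Monomethyl-H3K9 detected by AlphaScreen using anti-H3K9me1 antibody.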
HP1b chromo inh – inhibitors of HP1-beta chromodomain binding to methylated histone tails; Potency, µM (highest dose often 114 µM), inactives show at the top dose activity change, negative = inhibition, usual class: inhibitors; P83916; 0.56% of 390,000 active; AlphaScreen HP1-beta / biotin-H3K9me3 peptide binding; further: nearly all actives have a fitted effect of over 70% in size
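AlphaScreen: HP1-beta (50 nM) preformed 30 min with biotin-H3(1-18)K9me3 peptide (50 nM) in PBS pH 7.4, 0.01% Tween-20. Compound added for 30 min at RT, then streptavidin donor/nickel chelate acceptor beads (10 ug/mL) for 30 min.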
BAZ2B inh – blocks human BAZ2B. AlphaScreen BAZ2B-H3K14Ac peptide displacement. Potency, µM (series often up to 114 µM), for the others: at the top dose activity change, negative = inhibition, hits mostly inhibitors. 4.4% of 360,000 active. AID 504333; further: on the % scale 0 is the no-effect control and ±100 the full control effect; nearly all actives have a fitted effect of over 60% in size
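Inhibition is scored as reduced AlphaScreen emission. The BAZ2B/b-H3(5-23)K14Ac complex (50 nM each) in PBS pH 7.4, 0.01% Tween-20 meets compound (up to 110 uM) for 30 min at RT before bead addition.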
Sfp inh – blocks B. subtilis Sfp PPTase activity; Q9F4F7; AID 1490; 3.5% of 310,000 active; Biochemical Sfp PPTase activity, qHTS; Potency, µM, inactives show largest response in the series, negative = inhibition, hits mostly inhibitors;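 further: the enzyme is Sfp with the accession as filed and its product quenches rhodamine fluorescence; 0% = enzyme reaction without inhibitor and -100% = no enzyme wells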
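Step 1, compound plus 15 nM Sfp-PPTase, 15 min, room temperature. Step 2, add rhodamine-CoA (5 uM) and BHQ-2-YbbR (12.5 uM). Step 3, read 525/598 nm fluorescence at 0 and 30 min.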
JMJD2A Tudor inh – JMJD2A Tudor domain (human) inhibition; O75164; AlphaScreen JMJD2A-Tudor / H3K4me3 peptide binding; Potency, µM (titrated, usually from 114 µM), for inactives: at the top dose activity change, negative = inhibition, most hits filed as inhibitors; 4.4% of 390,000 active; further: on the % scale 0 is the no-effect control and ±100 the full control effect; nearly all actives have a fitted effect of over 50% in size
* hit, by the source's call; ? = inconclusive; · = no result given; ! = a repeat was not active; [ ] = dose if it differs, or a comment. Rows were chosen to be rich in hits. Some 12% of all compounds tested hit in one or more screens of this group. The call rests on the fitted dose curve; in most records, active means well fitted curve in the direction sought with a large enough effect; inconclusive means small, poorly fitted or top-dose-only effect, or another doubt; inactive means no such curve, though single readings can be large; an effect the other way counts as inactive or inconclusive. Potency means the concentration at half of the fitted maximal effect.

SMILES	G9a inh	HP1b chromo inh	BAZ2B inh	Sfp inh	JMJD2A Tudor inh
Cc1cccc(C)c1NS(=O)(=O)c1ccc(F)cc1	1%	-6%	4%	12%	-12%[11.4 µM]
Cc1cc(C)n2nc(SCC(=O)N(C)Cc3ccccc3)nc2n1	-3%[12.7 µM]	35%	-3%	2%	-14%
COc1ccc(-c2cc(C(F)(F)F)n3nc(C(=O)Nc4sc5c(c4C(=O)OC(C)C)CCCC5)cc3n2)cc1OC	?	19%	9%	·	-12%
COCCCNC(=S)NNC(=S)Nc1ccccc1	·	-18%	-4%	45µM*	1.6µM*
CCN1C(=O)[C@H]2[C@H]3CN=C(SCc4ccccc4)N3[C@@](Cc3ccccc3)(C(=O)OC)[C@H]2C1=O	·	21%	·	·	89µM*
O=C(CSc1ccc(F)cc1)Nc1nnc(-c2ccco2)o1	1%[0.501 µM]	38%	35µM*	·	?
COc1ccc(OC)c(C(=O)NC(CC(N)=O)c2ccc(NCCOc3ccccc3)c([N+](=O)[O-])c2)c1 (centres undefined)	·	-1%	?	-4%	?
Cc1ccc(S(=O)(=O)N/N=C\c2cn(CC(N)=O)c3ccccc23)cc1C	79µM*	26%	?	7%	-18%
Cn1cccc1/C=C(/C#N)C(N)=S	?	-6%	?	-2%	-24%
Cc1sc2nc(CSC(C)C(=O)NC3(C#N)CCCCC3)[nH]c(=O)c2c1C (centres undefined)	45µM*	22%	-11%	·	-3%
O=C(NCc1ccco1)c1cnn2c(C(F)(F)F)cc(-c3cccs3)nc12	-4%[59 µM]	16%	·	32µM*	-6%
Cc1noc(NS(=O)(=O)c2ccc(NC(=O)CC34CC5CC(CC(Br)(C5)C3)C4)cc2)c1C	71µM*	39%	-38%	30%	-18%[57.1 µM]
COc1ccc(C(=O)NCCSCc2ccccc2Cl)cc1OC	-8%	42%	-12%	2%	3%[57.1 µM]
O=c1c2ccccc2[nH]c2ccc(O)cc12	40µM*	?	56µM*	-25%	?
COc1ccccc1CNC(=O)c1ccc(-c2ccccc2)cc1	45µM*	33%	-5%	?	-6%
NC(Cc1ccc(O)cc1)c1cn([C@@H](CCC(=O)O)C(=O)N2CCNCC2)nn1 (some centres undefined)	-10%[59 µM]	32%	?	-9%	-14%
NNC(=S)Nc1ccc(Cl)cc1	?	-2%	-4%	0%	?
O=c1c2oc3ccccc3c2[nH]c(=S)n1-c1ccc(F)cc1	50µM*	37%	·	79µM*	6%
COCCCNCCCOc1ccc(C(C)(C)c2ccccc2)cc1	2.8µM*	?	45µM*	56µM*	6.3µM*
COc1ccc2oc(=O)c(C(=O)OCc3ccccc3)cc2c1	28µM*	2%	-7%	50µM*	6%
Cc1ncc(CO)c(/C=N/NC(=O)c2cc(O)c(O)c(O)c2)c1O	?	·	10µM*	20µM*	·
S=c1nc(-c2ccco2)[nH][nH]1	1.8µM*	?	?	28µM*	7.1µM*
O=C(NCc1ccccn1)c1ccc(OC2CCN(Cc3ccc(Cl)s3)CC2)cc1	14%[0.501 µM]	29%	?	-2%	-28%
Cc1ccc(S(=O)(=O)N/N=C2\C(=O)C3(C)CCC2C3(C)C)cc1 (centres undefined)	14µM*	52%	?	19%	-8%
O=C1Nc2ccccc2Nc2ncccc21	?	44%	-30%	17%	-5%
SMILES	G9a inh	HP1b chromo inh	BAZ2B inh	Sfp inh	JMJD2A Tudor inh
Cc1cccc(NC(=O)NNC(=O)c2c(Cl)c(C)nn2C)c1	-24%	30%	1%	0%	-2%
Cc1ccc2c(c1)NC(=O)c1cccc([N+](=O)[O-])c1CO2	50µM*	·	-10%	4%	·
CC1=C(C(=O)OC(C)C)C(c2ccccc2)NC(=O)N1C (centres undefined)	·	33%	17%	3%	4%
O=C(Nc1ccccc1N1CCCC1)c1ccc(Br)o1	4.5µM*	5%	?	-1%	?
CC(=O)N1CCc2cc(S(=O)(=O)CCC(=O)Nc3ccccc3F)ccc21	?	-19%	-23%	5%	50µM*
O=C(CCc1ccccc1)NNC(=O)c1ccccc1Br	28µM*	20%	-4%	21%	-24%
O=C(NCCc1ccccc1)c1cc2sccc2n1Cc1ccccc1	3%	-7%	89µM*	-1%	?
CC(NC(=O)CC1Sc2ccccc2NC1=O)c1ccccc1 (centres undefined)	-6%	56%	23%	7%	-2%
O=C(NC(=S)Nc1nc(-c2cccc3ccccc23)cs1)c1cc2ccccc2o1	12%[59 µM]	16%	-2%	-15%	-4%
Cc1ccc(-n2nnc(-c3nccs3)n2)cc1	2%[59 µM]	56%	6%	-6%	-3%
O=S(=O)(Nc1nccs1)c1ccc(Br)cc1	2%	-13%	-25%	27%	-8%
CN1CCC(CNC(=O)Nc2csc3ccccc23)CC1	·	27%	-11%	79µM*	-15%
COc1ccc(NC2CCCN(C(=O)CCCN3CCCCC3=O)C2)cc1 (centres undefined)	·	26%	-9%	11%	-18%
Cc1cccc(OCCNC(=S)NC(=O)c2cncc(Br)c2)c1	55%	23%	-14%	9%	-17%
O=C(CCc1ccccc1)c1ccc2c(c1)OCCCO2	208%	191%	139%	-10%	151%
CN1C(=O)C2(c3ccccc31)N(C)CC(c1ccccc1)C21SC(=S)N(Cc2ccco2)C1=O (centres undefined)	·	-14%	5%	-15%	?
Cc1cc(NCCCn2ccnc2)n2nc(C)c(-c3ccc(Cl)cc3)c2n1	?	-10%	32µM*	12%	?
c1coc(CN2CNc3nc4ccccc4n3C2)c1	2%	40%	-15%	9%	4%
O=C(c1nc(-c2ccc(Cl)cc2)n2c1CCCCC2)N1CCN(c2ccc(F)cc2)CC1	?	?	40µM*	·	40µM*
COc1c(F)c(F)c(C(=O)Nc2ccccc2N2CCN(C(=O)C(C)C)CC2)c(F)c1F	-1%[12.7 µM]	8%	-28%	18%	-19%
CC1CN(c2oc(-c3cccs3)nc2C#N)CC(C)O1 (centres undefined)	-5%[59 µM]	9%	0%	0%	-26%
O=C(CSc1nnc(CNC(=O)c2cccs2)o1)Nc1ccc(Cl)cc1	9%	49%	-13%	19%	-5%

Compound activity: PubChem BioAssay, National Center for Advancing Translational Sciences (NCATS)
